Test [1] is described as follows: liver-stage malaria parasite load reduction – cell-based, known kinase inhibitor set, luminescence, hepatoma host viability (AID 624392).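 Further: infected cells incubated roughly two days before readout.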 Particulars: Plasmodium liver stage in hepatoma cells, luciferase luminescence, concentration not given here; liver cell % of control: measured here: host liver cell viability; parasite % of control: stronger effect = lower value.
A short description of test [2]: altered dexamethasone sensitivity, NF-kB reporter, cell-based, luciferase, IL-1B stimulus (AID 624486).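 On percent of negative control (+Dex): 100% = mean signal of vehicle control wells on the plate.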 The note with it: IL-1B + dexamethasone, luminescence; percent of negative control (+Dex): actives lie on both sides, concentration not given here; z-score: measured here: IL-1B alone, no Dex.
Test [3] in a line: C. elegans survival during P. aeruginosa infection – whole organism (AID 651566).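 Further: tested at 14 µM; sign flipped so higher z means a lower ratio.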 Particulars: C. elegans killed by P. aeruginosa, survival ratio.
Test [4] is described as follows: pro-inflammatory signaling induction in mouse macrophages – cell-based, murine, luminescence (AID 652131). The note with it: murine macrophage pro-inflammatory reporter, stronger effect = higher value.
Test [5] deals with Cellular tumor antigen p53 (Homo sapiens) (UniProt P04637). Description: GFP-p53 level modulators in HPV16+ cells – imaging, known kinase inhibitor set, EGFP/DsRed ratio (AID 1053116).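 Further: cells exposed to compounds for 24 h at 37 °C before reading.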 The note with it: GFP-p53 stability, stronger effect = higher value; EGFP object count: measured here: GFP-p53 positive objects count.
Sequence of Cellular tumor antigen p53 (Homo sapiens) (P04637 whole entry, looked up): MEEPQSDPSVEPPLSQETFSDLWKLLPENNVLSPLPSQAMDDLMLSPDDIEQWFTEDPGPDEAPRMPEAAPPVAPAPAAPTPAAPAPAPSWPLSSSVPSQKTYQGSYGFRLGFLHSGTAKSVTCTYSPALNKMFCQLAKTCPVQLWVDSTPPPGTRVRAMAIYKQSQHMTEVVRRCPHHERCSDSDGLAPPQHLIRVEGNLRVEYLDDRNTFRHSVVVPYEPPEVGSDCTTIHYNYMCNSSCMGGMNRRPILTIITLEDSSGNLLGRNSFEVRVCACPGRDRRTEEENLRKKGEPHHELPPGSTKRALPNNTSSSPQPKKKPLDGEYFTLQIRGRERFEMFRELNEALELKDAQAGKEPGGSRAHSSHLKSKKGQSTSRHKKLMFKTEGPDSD
The nature of test [6]: inducers of IRF3 signaling, differentiated THP-1 – cell-based, PMA-stimulated THP-1, luminescence (AID 1053176). Particulars: PMA-differentiated THP-1, IRF3 reporter luminescence; stronger effect = higher value.
The nature of test [7]: MELAS cybrid and Rieske KO viability enhancers – cell-based, MELAS cybrids, Rieske KO mouse fibroblasts, CellTiter-Glo, primary screen (AID 1508586;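 active means mean z-score across replicates of 1.96 or higher in either the MELAS or the Rieske mutant cell line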;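 further: z relative to plate mean and SD of compound and empty wells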). The note with it: low glucose. A general note: Cellular ATP, detected with luciferase, serves as a proxy for viable cell number.
Test [8] is described as follows: viability loss in pontine glioma line – cell-based, JHH-DIPG-1, MIPE4.0, CellTiter-Glo, qHTS, dose response (AID 1347062; cut-off not given, nearly all actives have AC50 up to about 27 µM;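 on AC50: cells exposed to compound for two days before readout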). The note with it: JHH-DIPG-1 viability, CellTiter-Glo ATP luminescence.
Test [9] is described as follows: viability loss in pontine glioma line – cell-based, SU-DIPG-IV, MIPE4.0, CellTiter-Glo, qHTS, dose response (AID 1347063; cut-off not given, nearly all actives have AC50 up to about 30 µM;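 further: compound exposure lasted 48 hours before the viability readout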). The note with it: CellTiter-Glo ATP luminescence.
Test [10] is described as follows: viability loss in pontine glioma line – cell-based, SU-DIPG-XXV, MIPE5.0, CellTiter-Glo, qHTS, dose response (AID 1347065; cut-off not given, nearly all actives have AC50 up to about 26 µM;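 further: cells exposed to compound for 48 hours before ATP readout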). Particulars: CellTiter-Glo ATP luminescence.
Test [11] in a line: growth inhibition of DIPG cells – cell-based, MIPE4.0 library, CellTiter-Glo luminescence, qHTS (AID 1347066; cut-off not given, nearly all actives have AC50 up to about 30 µM;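 further: cells exposed to compound for 48 hours before readout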). The note with it: SU-DIPG-VI viability, CellTiter-Glo ATP luminescence.
Test [12] is described as follows: JHH-DIPG-1 glioma cell viability, MIPE5.0 library, CellTiter-Glo luminescence, qHTS (AID 1347067; cut-off not given, nearly all actives have AC50 up to about 26 µM;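 further: cells exposed to compound for 48 hours before readout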). The note with it: JHH-DIPG-1 glioma viability, CellTiter-Glo ATP luminescence.
Test [13] in a line: growth inhibition of DIPG cells – cell-based, MIPE5.0 library, qHTS (AID 1347068; cut-off not given, nearly all actives have IC50 up to about 30 µM). Particulars: SU-DIPG-XXV viability. A general note: qHTS replaces the single test concentration by a dilution series.
Test [14] can be described thus: P. berghei load reduction in hepatocytes – cell-based, HepG2, luciferase luminescence, HepG2 viability, primary screen (AID 624349; in the data active means parasite load remaining mostly below about 12%, no sharp cut-off; inactive means mostly above about 10%;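 further: 100% = mean of DMSO negative control wells on the same plate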). Particulars: P. berghei liver stage in HepG2, luciferase luminescence, concentration not given here; parasite load remaining: stronger effect = lower value; viability: measured here: HepG2 viability without parasites.
A short description of test [15]: viability loss with induced miR-34 in A549 – imaging, A549 dox-inducible miR-34, nuclei and caspase counts, primary screen (AID 1347080;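 active means compounds whose cell count with miR-34 switched on is under 0.7 times the count with it off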). The note with it: A549 miR-34 inducible, Hoechst nuclei count, 48 h.
A short description of test [16]: galactose survival enhancers in mitochondrial complex I cybrids – cell-based, galactose medium, ATP luminescence, primary screen (AID 1645843;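 active means z-score of at least 1.8 in each of two replicates, scored against plate mean and spread of sample wells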;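 further: positive z means more ATP and so rescue of galactose-driven cybrid death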). Particulars: complex I mutant cybrid cells, 72 h, stronger effect = higher value.
Test [17] can be described thus: viability loss in pontine glioma line – cell-based, SU-DIPG-XIII, MIPE4.0, CellTiter-Glo, qHTS, dose response (AID 1347061; cut-off not given, nearly all actives have AC50 up to about 37 µM;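 further: cells exposed to compound for 48 hours before readout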). The note with it: CellTiter-Glo ATP luminescence.
The mark [18] stands for this setting: MELAS cybrid survival, CellTiter-Glo 48 h, stronger effect = higher value.
[19] abbreviates: Rieske KO mouse fibroblast survival, CellTiter-Glo 72 h.

Inconclusive results are not listed. Calls of active or inactive are those of the source. Unless noted, how the calls were made is not given here.

As usually defined, the AC50 is the midpoint of the concentration-response curve, whichever way the signal moves. In general, viability refers to a per cent measure of how many cells are alive, often set against a control.

Consider `Cc1ccc(O)cc1Nc1ccnc2cc(-c3ccccn3)ccc12`, for which the liver cell % of control in test [1] came to 100%. The parasite % of control in test [1] was 65.6% (inactive). For the same compound, the percent of negative control (+Dex) in [2] was 89.5% (inactive). The z-score was -0.24 in [2]; -1.05 (inactive) in test [3]; 5.39 (inactive) in test [4]; -0.612 in test [7] (setting [18]); 4.8 in [7] (setting [19]). Also, the EGFP object count in [5] was 3.5. In addition, in test [5], the EGFP/DsRed ratio was 0.137 (inactive). Also, the fraction signal in test [6] was 0.014 (inactive).
The compound `Cn1cc(C2=C(c3c4n(c5ccccc35)CCC(CN)C4)C(=O)NC2=O)c2ccccc21` (stereo not drawn) displayed a liver cell % of control in [1] of 84.3%. The parasite % of control in [1] was 50.7% (inactive). Further, the percent of negative control (+Dex) in test [2] was 89.5% (inactive). Besides, the z-score in test [2] was -0.37. The EGFP object count in [5] came to 2. The EGFP/DsRed ratio in [5] is 0.0193 (inactive). Further, the fraction signal in test [6] is -0.001 (inactive). Moreover, the figures for the half-maximal activity concentration (AC50) in test [8], in test [9] and in [11] were 13.2 µM (active), 18.7 µM (active) and 23.5 µM (active), respectively. The compound was called inactive in [10], in test [12] and in test [13].
In turn, `NS(=O)(=O)c1cccc(N=Cc2c(O)[nH]c3ccccc23)c1` gave a liver cell % of control in test [1] of 80.7%. Further, the parasite % of control in test [1] is 106% (inactive). For the same compound, in test [2], the percent of negative control (+Dex) was 89.5% (inactive). In addition, the z-score in test [2] was 0.485; in [3], -1.3 (inactive); in [4], 1.25 (inactive); in test [7] (setting [18]), 1.07 (inactive); in [7] (setting [19]) it was -0.155. In addition, the EGFP object count in [5] turned out to be 7. In [5], the EGFP/DsRed ratio was 0.162 (inactive). In test [6], the fraction signal was -0.0005 (inactive).
On to `Fc1ccc(-c2nc3n(c2-c2ccncc2)CCS3)cc1`, for which the parasite load remaining in test [14] is 45.5% (inactive). This compound also returned a viability in [14] of 65.6%. The liver cell % of control in test [1] stood at 122%. In addition, the parasite % of control in test [1] is 126% (inactive). For the same compound, the percent of negative control (+Dex) in [2] was 112% (inactive). For the same compound, the z-score in [2] was 2.42; in test [3], 0.075 (inactive); in [4], 2.76 (inactive); in [7] (setting [18]), 1.07 (inactive); in test [7] (setting [19]) it was 0.11; in test [16], -0.365 (inactive). The EGFP object count in [5] was 4. In addition, in test [5], the EGFP/DsRed ratio was 0.154 (inactive). In addition, the fraction signal in test [6] is -0.0105 (inactive). Further, the fold change in test [15] (stronger effect = lower value, cell number ratio, induced over uninduced) is 0.866 (inactive); in test [15] (measured here: relative caspase fold change +Dox/-Dox) it was 1.21. Moreover, the cell count came to 4970 in test [15] (measured here: total cells with miR-34 induction, stronger effect = lower value) and 5730 in test [15] (measured here: total cells without miR-34 induction).
For the compound `COc1cc2ncn(-c3cc(OCc4ccccc4S(C)(=O)=O)c(C#N)s3)c2cc1OC`, the parasite load remaining in [14] was 28.4% (inactive). Also, in [14], the viability was 80.2%. This compound also registered a liver cell % of control in test [1] of 84.7%. Besides, the parasite % of control in test [1] was 80.2% (inactive). The percent of negative control (+Dex) in test [2] was 72.5% (inactive). Also, the z-score was -0.135 in [2]; -0.355 (inactive) in test [3]; 8.9 (active) in [4]; 0.713 (inactive) in test [7] (setting [18]); -0.131 in [7] (setting [19]). In test [5], the EGFP object count is 7.5. In test [5], the EGFP/DsRed ratio was 0.318 (inactive). For the same compound, the fraction signal in [6] is 0.0015 (inactive). The call in test [17], in test [8], in test [9], in test [10], in test [11] and in test [12] was inactive. The compound was classed as inactive in test [13].

These data come from PubChem BioAssay.
